Screening results deposited in PubChem BioAssay by National Center for Advancing Translational Sciences (NCATS).
A selection: hits, their analogues and other compounds. The true share with any hit is near 3.3%.
PLK1 PBD inh – blocks phosphopeptide binding to human PLK1 polo-box domain | Plk1 PBD binding of FITC phosphopeptide, fluorescence polarization | Potency, µM, without a hit: max response, negative = inhibition, usual class: inhibitors | 2.8% of 360,000 active | AID 720504; note: potency is the fitted concentration of half-maximal effect; series mostly up to about 57 µM; nearly all actives have a fitted effect of over 65% in size
PI5P4K alpha inh – PI5P4K alpha (human) kinase inhibition | AID 652105 | P48426 | max response, % | 1.2% of 330,000 active | PI5P4Kalpha enzyme, ADP-Glo luminescence, 60 min; stronger effect = lower value; active = max response of -50% or lower; inconclusive = between -30% and -50%; inactive = -30% or higher; note: value at the top dose of about 77 µM
Target sequence (P48426 whole entry, looked up): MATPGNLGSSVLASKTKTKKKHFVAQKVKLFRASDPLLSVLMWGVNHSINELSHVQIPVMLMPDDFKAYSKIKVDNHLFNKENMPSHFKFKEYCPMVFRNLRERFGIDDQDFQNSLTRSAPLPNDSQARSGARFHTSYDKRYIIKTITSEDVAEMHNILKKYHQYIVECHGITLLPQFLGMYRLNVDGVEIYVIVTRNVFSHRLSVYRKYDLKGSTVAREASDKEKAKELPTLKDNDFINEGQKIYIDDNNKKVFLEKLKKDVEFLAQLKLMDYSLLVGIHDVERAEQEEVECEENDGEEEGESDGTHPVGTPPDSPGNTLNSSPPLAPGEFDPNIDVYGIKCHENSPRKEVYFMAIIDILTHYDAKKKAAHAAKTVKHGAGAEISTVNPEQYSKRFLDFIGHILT
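Human PI5P4Kalpha with substrate in 0.038 M HEPES pH 7.4, 0.28 mM EGTA, 0.1% CHAPS, 5% DMSO; reaction started with 5 microM ATP (final), 60 min at room temperature. ADP formed read by ADP-Glo luminescence.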
WRN helicase inh – WRN helicase (human) inhibition. WRN helicase unwinding, fluorescent forked duplex, kinetic. Q14191. Potency, µM (series often up to 114 µM), inactives show at the highest dose activity change, negative = inhibition, hits mostly inhibitors. 0.46% of 360,000 active; note: potency is the fitted concentration of half-maximal effect; nearly all actives have a fitted effect of over 55% in size
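Fluorescence dequenching readout, ex 525 nm/em 598 nm, kinetic mode: forked duplex DNA (100 nM final) with adjacent fluorophore and quencher unwound by WRN (20 nM final) with 2 mM ATP. Compound preincubation 15 min, room temperature.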
USP1 inh – blocks the human USP1/UAF1 deubiquitinase complex; O94782; Potency, µM (highest dose often 57.1 µM), for the others: top-dose activity change, negative = inhibition, actives largely listed as inhibitors; recombinant USP1/UAF1, Ub-Rhodamine cleavage fluorescence; 0.23% of 390,000 active; AID 743255; note: potency is the fitted concentration of half-maximal effect; nearly all actives have a fitted effect of over 60% in size
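USP1/UAF1 complex at 1 nM was preincubated with compound for 15 min at room temperature, then Ub-Rho substrate (150nM final) was added. Fluorescence (480/540 nm) was read kinetically, 6 reads every 60 seconds.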
USP2a block – USP2a (human) protease inhibition. O75604. USP2 core, Ub-CHOP2 coupled fluorogenic reporter, 485/531. Potency, µM (titrated, usually from 38.3 µM), without a hit: at the top dose activity change, negative = inhibition, most hits filed as inhibitors. 0.01% of 330,000 active;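 note: potency is the fitted concentration of half-maximal effect; plate controls were DMSO wells for no effect and full inhibition by NEM control for full effect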
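Cell-free coupled assay: 10nM USP2 core preincubated 30min RT with compound in Tris-HCl pH 8.0/CaCl2/CHAPS buffer, then 25nM Ub-CHOP2 and 25nM reporter substrate; fluorescence (Ex 485/Em 531) read after 60min RT, normalized to NEM inhibition, concentration-response curves fitted.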
ADP-Glo counter – interferes with ADP-Glo detection without enzyme present. shares compounds with PI5P4K alpha inh. ADP-Glo detection counter-screen, luciferase luminescence, no enzyme. Potency, µM (top dose mostly 76.9 µM), without a hit: at the highest dose activity change, negative = inhibition, hits mostly inhibitors. 1,100 tested, under 10 active
Starred values were filed as active, the others as inactive; ? = inconclusive; / = not tested or not shown; ! = not active in a repeat; [ ] = another dose, or the depositor's remark. Unless noted, calls come from the whole dose curve; as a rule, active = well fitted curve in the direction sought with a large enough effect; inconclusive = small, poorly fitted or top-dose-only effect, or another doubt; inactive = no such curve, though single readings can be large; an effect the other way counts as inactive or inconclusive. Unless noted, % is set by controls: 0 for no effect and ±100 for the full control effect.

SMILES	PLK1 PBD inh	PI5P4K alpha inh	WRN helicase inh	USP1 inh	USP2a block	ADP-Glo counter
Cn1c(=O)n(Cc2ccccc2F)c2ccccc21	-7%	-4	1%	-18%	1%	/
CC1=C(C(=O)Nc2ccc(CC(=O)NCc3ccccc3C)cc2)SCCO1	-10%	1	-6%	-24%	-1%	/
CC(C)(C)c1ccc(C(=O)NCCc2csc3nc(-c4ccccc4F)nn23)cc1	/	/	/	-21%	/	/
O=C(NCc1cc([N+](=O)[O-])ccc1O)c1cccc(NS(=O)(=O)c2ccccc2)c1	-4%	-66*	?	-21%	3%	2%
O=c1[nH]c2cc3c(cc2cc1CN(Cc1ccccc1)Cc1nnnn1Cc1ccco1)OCCO3	?	-54*	?	-8%	-9%	10%
COc1cc(/C=C/C2=NNC(=O)CC2)cc(OC)c1OC	6%	1	5%	-27%	0%	/
CCC(=O)Oc1ccc2oc(=O)cc(C)c2c1	-2%	0	4%	-11%	4%	/
CCN(Cc1ccccc1)C(=O)Cn1c(=O)n(-c2cccc(C)c2)c(=O)c2c1c1cc(C)ccc1n2C	/	/	/	-13%	/	/
C/C(=N\NC(=O)c1ccc(Br)cc1)c1cccc(NC(=O)c2cccnc2)c1	2%	3	-1%	-17%	-1%	/
COCc1cc(C)nc2sc(C(=O)Nc3ccccc3O)c(N)c12	/	/	/	-13%	/	/
CCCN(CCC)c1cc(C)nc2nc(-c3ccc(Cl)cc3)nn12	/	/	/	-17%	/	/
CSc1nc2c(c(=O)[nH]1)C(c1cccs1)C1=C(CCCC1=O)N2 (stereo unspecified)	-20%	-70*	-35%	-6%	1%	4%
Cc1cc(NC(=O)CN2CCN(C)CC2)no1	12µM*	-51*	5%	-12%	-1%	3%
CCC(C(=O)NCCc1ccc(Cl)cc1)n1ccc2cc(S(=O)(=O)N3CCCCC3)ccc21 (stereo unspecified)	/	/	/	-9%	/	/
O=C(NCCCCc1ccccc1)c1cccc(NC(=O)C2CC2)c1	19µM*	-53*	4%	-3%	/	-1%
Fc1ccccc1-n1ncc2c1ncn1nc(Cc3ccccc3)nc21	/	/	/	-16%	/	/
O=C1CSC(=Nc2ccccc2)N1Cc1ccccc1	-12%	-2	-33%[57.1 µM]	8%	-5%	/
O=C(N/N=C/c1c(O)n(Cc2ccccc2)c(=O)c2ccccc12)c1cccnc1	13%	68	?	25µM*	5%	/
CC(C)NC(=O)N1c2ccccc2Sc2ccccc21	6%	-60*	4%	-22%	-1%	-1%
Cc1nc(SCC(N)=O)c([N+](=O)[O-])[nH]1	3%	1	-1%	-9%	0%	/
Cn1c(SCC(=O)Nc2ccc3nc(SCC(=O)N4CCCC4)sc3c2)nnc1-c1ccccc1	?	-64*	?	-12%	-1%	-7%
N#Cc1c(NC(=O)CSc2ncccn2)oc(-c2ccccc2)c1-c1ccccc1	-16%	-58*	?	-14%	/	6%
CN1CCN(C(=O)CCNC(=O)Cn2cnc3ccccc3c2=O)CC1	-13%	0	2%	-8%	-1%	/
CC1(C)Cc2cccc(OCC(=O)NCCOc3ccccc3)c2O1	21µM*	-51*	-6%	-16%	8%	-8%
Cc1cccc(C(=O)N2CCc3cc(CNC(=O)c4ccnn4C)ccc32)c1	/	/	/	4%	/	/
CC1CCc2c(sc3ncnc(NS(=O)(=O)c4cccs4)c23)C1 (stereo unspecified)	-8%	-55*	5%	-20%	3%	2%
O=C(NCCc1ccc(Cl)cc1)c1cnc2sc(N3CCOCC3)nn2c1=O	/	/	/	-7%	/	/
COC(=O)CCCC1=CC2=CC(=O)C(C)(OC(=O)c3cccs3)C(=O)C2=CN1C1CCCC1 (stereo unspecified)	-21%	0	-8%[57.1 µM]	?	12%	/
